Experimental findings from PubChem BioAssay are described below.

Experiment [1] can be described thus: yeast TOR pathway RPL19A-GFP modulators, primary screen, cell-based, S. cerevisiae, multiplex flow cytometry (AID 1862).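 Note: lower values mimic rapamycin by blocking the RPL19A rise seen in DMSO cells.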 The following applies: S. cerevisiae RPL19A-GFP strain, flow cytometry fluorescence, 3 h; at 10 µM; stronger effect = lower value.
The nature of experiment [2]: modulators of MEP2-GFP levels in yeast, primary screen, S. cerevisiae, multiplex flow cytometry (AID 1867;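 active = GFP response, as percent of the DMSO control, above the screen-wide mean plus 3 SD, about 139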;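 note: median GFP channel fluorescence of barcode-gated MEP2-GFP cells measured by flow cytometry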). The settings on record: S. cerevisiae MEP2-GFP strain, 3 h, at 10 µM, stronger effect = higher value, 100% means same as DMSO wells.
Experiment [3] can be described thus: modulators of CIT2-GFP expression in yeast, primary screen, S. cerevisiae, GFP fusion, multiplex flow cytometry (AID 1870;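 active = percent response above a set limit, the screen-wide mean plus 3 SD, cut at about 130% in these data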;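 note: barcoded CIT2-GFP strain pooled with four other GFP strains with rapamycin as positive control; median GFP fluorescence per well over plate mean of DMSO wells so 100% = DMSO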). The following applies: 3 h, at 10 µM, stronger effect = higher value. (In flow cytometry, cells or beads pass a laser one at a time.)
A short description of experiment [4]: modulators of LAP4-GFP expression in yeast, primary screen, S. cerevisiae, multiplex flow cytometry (AID 1873;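 active = GFP signal, as percent of the solvent control, above the screen mean plus 3 SD, about 149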). The settings on record: 3 h, at 10 µM, stronger effect = higher value.
Experiment [5] is described as follows: modulators of AGP1-GFP expression in yeast TOR pathway, primary screen, cell-based, multiplex flow cytometry, S. cerevisiae (AID 1887;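 active = GFP signal above the screen-wide mean plus 3 SD, that is over about 124.5% of the solvent control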;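 note: AGP1-GFP fusion strain of S. cerevisiae within a five-strain barcoded multiplex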). The settings on record: 3 h, at 10 µM, stronger effect = higher value.
Experiment [6] is described as follows: inhibitors of CD8+ T cell-vesicle binding, pilot screen, LFA-1/ICAM-1 modulator project, MLPCN validation set, flow cytometry (AID 2523;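 active = response below a set limit, under 55% cells CD8-positive and vesicle-bound, and CD8 cells' 90th-percentile brightness under 279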;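 for vesicle binding response: mean PE anti-B7-1 fluorescence of CD8+ cells relative to row control; 100% = QL9-loaded vesicles with DMSO vehicle in the same plate row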). The following applies: 2C mouse CD8+ T cells, at 7 µM, stronger effect = lower value; double positive events: measured here: CD8+/vesicle+ event percentage.
Experiment [7] has as its target Integrin beta-1 (Homo sapiens) + Integrin alpha-4 (Homo sapiens) (UniProt P13612+P05556). Nature of the experiment: inhibition of HUTS-21 binding to VLA-4, pilot screen, VLA-4 allosteric modulator project, U937 cells, HUTS-21 mAb, flow cytometry, validation set (AID 2674;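 active = inhibition above 50%, about 3 SD of the validation set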;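 note: antibody binding induced by the VLA-4 ligand LDV present at three times its Kd; 0% = LDV ligand with antibody and no compound and 100% = antibody without LDV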). The following applies: HUTS-21 LIBS mAb binding, at 6.7 µM, stronger effect = higher value, binding induced by LDV ligand.

Experiment [8] in a line: superoxide lowering in aged yeast cells, pilot screen, validation compound set (AID 2706;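 active = superoxide response below 65% of plate, a cut near 3 SD across the whole screen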;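 note: yeast exposed to compound for one week at 30 degrees C before staining; 100% = mean of all compound wells on the same plate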). The settings on record: S. cerevisiae aging, superoxide DHE fluorescence; at 10 µM; stronger effect = lower value.
Experiment [9] has as its target Beta-adrenergic receptor kinase 1 (Homo sapiens) (UniProt P25098). Description: GRK2 binders displacing RNA aptamer, biochemical, validation, human GRK2, bead flow cytometry (AID 488806;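 active = aptamer binding inhibition above 30%, about 3 SD of noise from non-fluorescent compounds; inactive = inhibition at or below 30%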). The settings on record: bead-bound GRK2, FAM-aptamer displacement, at 10 µM, stronger effect = higher value.
The target in experiment [10] is Beta-2 adrenergic receptor (Homo sapiens) (UniProt P07550). Nature of the experiment: beta2AR agonists driving receptor internalization, pilot screen, cell-based, FAP fluorogen, flow cytometry, validation set (AID 504459;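 active = percent response above 42, roughly 3 SD of non-fluorescent test compounds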;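 note: agonist-driven loss of surface beta2AR via internalization measured by FAP dye flow cytometry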). The settings on record: Am2.2-beta2AR cells, FAP surface receptor flow cytometry; at 10 µM; stronger effect = higher value.
The target of experiment [11] is AP-2 complex subunit beta (Homo sapiens) (UniProt P63010). Description: inhibitors of arrestin peptide binding to AP2, pilot screen, biochemical, validation set, GST-AP2 beads, flow cytometry (AID 504541;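 active = inhibition above 54%, about 3 SD of non-fluorescent compounds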;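 note: AP2 carries R879A mutation and is captured from E. coli lysate; bead-bound FITC arrestin peptide fluorescence measuring arrestin peptide binding to AP2; 0% = DMSO wells and 100% = excess unlabeled arrestin peptide control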). The following applies: FITC arrestin peptide, at 10 µM, stronger effect = higher value, AP2 beta2 appendage fragment, R879A mutant.
Experiment [12] can be described thus: yeast V-ATPase proton transport modulators, S. cerevisiae, pHLuorin, HTS validation (AID 504600; in the data active = response above about 15%;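 note: plate controls were DMSO for no effect and reference compound for full effect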). The settings on record: S. cerevisiae pHLuorin cytosolic pH, at 10 µM, stronger effect = higher value.
The subject of experiment [13] is anti-desmoglein-3 scFv antibody binding to human DSG3. Description: inhibitors of anti-DSG3 scFv binding to DSG3, pilot screen, biochemical, validation compound set, bead-based, flow cytometry (AID 588368;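 active = binding below the plate cutoff, the plate median minus 3 SD, with a reading above zero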;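 note: signal is the median channel fluorescence of bead-bound GFP antibody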). The settings on record: Protein G beads, DSG3-Fc, scFv-GFP binding, at 10 µM, stronger effect = lower value.
A short description of experiment [14]: inhibitors of fungal efflux pumps CDR1, CDR2, MDR1, pilot screen, validation compound set, multiplex, phenotypic (AID 588506;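 active = efflux inhibition above 0.42, the validation set average plus 4 SD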;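 note: Nile Red retained in cells so higher fluorescence means more efflux inhibition; 0 = negative control wells and 1 = enniatin B 25 µM full block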). The following applies: S. cerevisiae pump-expressing triplex, Nile Red efflux flow cytometry; at 10 µM; stronger effect = higher value; the pumps come from Candida albicans.
In experiment [15] the target is ATP-binding cassette sub-family B member 6 (Homo sapiens) (UniProt Q9NP58). Nature of the experiment: ABCB6 transporter inhibitors, pilot screen, K562-ABCB6 cells, flow cytometry, validation set (AID 588550;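 active = inhibition above the screen-wide mean plus 3 SD, about 51%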;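 note: 0% = DMSO wells and 100% = benzethonium chloride 70 µM positive control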). The settings on record: K562-ABCB6 porphyrin accumulation, 1 h, at 10 µM, stronger effect = higher value.
Experiment [16] in a line: promoters of myeloid differentiation in arrested cells, primary screen, cell-based, GFP/MAC1 double positive, flow cytometry, validation set (AID 588685;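 active = differentiation response of at least 50%, scaled between solvent and reference control, from cells with both markers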;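 note: compound exposure lasts four days before antibody staining and flow analysis; 0% = DMSO wells and 100% = 5 µM fulvestrant positive control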). The following applies: ER-HoxA9 marrow cells, stronger effect = higher value, normalized: vehicle 0, fulvestrant 100.

Records with an inconclusive call do not appear. Calls of active or inactive are those of the source. Cut-off read from the data, not from the text of the source, unless noted: active = percent of DMSO control GFP below about 86%; inactive = the rest, inconclusive results apart.

Sequence of Beta-adrenergic receptor kinase 1 (Homo sapiens) (P25098 whole entry, looked up): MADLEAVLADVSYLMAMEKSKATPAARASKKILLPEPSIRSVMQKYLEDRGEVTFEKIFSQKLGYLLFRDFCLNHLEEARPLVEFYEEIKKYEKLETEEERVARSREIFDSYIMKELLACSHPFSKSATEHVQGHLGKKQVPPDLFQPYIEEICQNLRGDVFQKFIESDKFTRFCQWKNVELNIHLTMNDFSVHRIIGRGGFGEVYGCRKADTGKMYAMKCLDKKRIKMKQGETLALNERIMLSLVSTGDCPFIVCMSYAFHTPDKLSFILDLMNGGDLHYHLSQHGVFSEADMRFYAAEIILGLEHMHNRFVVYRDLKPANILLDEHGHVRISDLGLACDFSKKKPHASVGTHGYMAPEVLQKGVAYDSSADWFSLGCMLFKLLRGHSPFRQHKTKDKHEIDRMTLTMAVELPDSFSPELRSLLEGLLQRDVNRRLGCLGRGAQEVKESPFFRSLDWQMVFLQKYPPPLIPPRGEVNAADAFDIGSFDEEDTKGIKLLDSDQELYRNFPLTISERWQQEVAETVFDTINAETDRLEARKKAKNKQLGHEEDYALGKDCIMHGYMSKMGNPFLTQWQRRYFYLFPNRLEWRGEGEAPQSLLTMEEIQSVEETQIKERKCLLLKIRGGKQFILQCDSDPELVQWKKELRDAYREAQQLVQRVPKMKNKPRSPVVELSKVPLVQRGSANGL
Sequence of Beta-2 adrenergic receptor (Homo sapiens) (P07550 whole entry, looked up): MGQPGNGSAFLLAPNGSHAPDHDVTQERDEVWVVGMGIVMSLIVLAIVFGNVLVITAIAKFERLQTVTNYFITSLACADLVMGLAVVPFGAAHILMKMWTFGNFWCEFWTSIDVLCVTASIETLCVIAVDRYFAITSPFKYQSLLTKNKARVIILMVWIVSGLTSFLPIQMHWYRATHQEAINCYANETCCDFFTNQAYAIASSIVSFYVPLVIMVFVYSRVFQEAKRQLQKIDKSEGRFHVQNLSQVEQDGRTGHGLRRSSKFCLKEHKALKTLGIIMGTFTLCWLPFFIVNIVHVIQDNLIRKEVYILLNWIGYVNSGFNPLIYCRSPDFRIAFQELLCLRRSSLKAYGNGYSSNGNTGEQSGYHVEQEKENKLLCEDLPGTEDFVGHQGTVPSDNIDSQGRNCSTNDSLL
Sequence of Integrin beta-1 (Homo sapiens) + Integrin alpha-4 (Homo sapiens) (P05556 whole entry, looked up): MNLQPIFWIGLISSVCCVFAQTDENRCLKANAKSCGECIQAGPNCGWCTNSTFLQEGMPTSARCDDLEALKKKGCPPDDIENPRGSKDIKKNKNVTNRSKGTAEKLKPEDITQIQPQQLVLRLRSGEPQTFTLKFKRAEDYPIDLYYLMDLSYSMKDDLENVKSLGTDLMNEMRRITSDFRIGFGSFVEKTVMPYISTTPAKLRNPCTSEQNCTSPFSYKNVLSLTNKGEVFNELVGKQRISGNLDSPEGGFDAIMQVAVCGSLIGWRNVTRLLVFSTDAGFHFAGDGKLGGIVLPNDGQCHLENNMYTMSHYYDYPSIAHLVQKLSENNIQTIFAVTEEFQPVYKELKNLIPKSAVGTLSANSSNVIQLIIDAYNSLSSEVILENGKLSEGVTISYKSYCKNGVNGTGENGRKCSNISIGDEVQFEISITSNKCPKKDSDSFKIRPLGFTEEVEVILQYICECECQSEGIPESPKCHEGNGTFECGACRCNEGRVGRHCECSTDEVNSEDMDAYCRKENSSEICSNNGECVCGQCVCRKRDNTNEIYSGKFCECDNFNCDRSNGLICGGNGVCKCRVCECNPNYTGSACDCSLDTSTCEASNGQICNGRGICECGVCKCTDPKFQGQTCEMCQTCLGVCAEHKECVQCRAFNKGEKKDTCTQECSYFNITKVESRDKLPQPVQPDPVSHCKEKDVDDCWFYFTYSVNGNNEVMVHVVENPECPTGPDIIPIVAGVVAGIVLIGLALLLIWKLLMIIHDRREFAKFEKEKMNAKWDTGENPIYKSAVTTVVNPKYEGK
Sequence of Integrin beta-1 (Homo sapiens) + Integrin alpha-4 (Homo sapiens) (P13612 whole entry, looked up): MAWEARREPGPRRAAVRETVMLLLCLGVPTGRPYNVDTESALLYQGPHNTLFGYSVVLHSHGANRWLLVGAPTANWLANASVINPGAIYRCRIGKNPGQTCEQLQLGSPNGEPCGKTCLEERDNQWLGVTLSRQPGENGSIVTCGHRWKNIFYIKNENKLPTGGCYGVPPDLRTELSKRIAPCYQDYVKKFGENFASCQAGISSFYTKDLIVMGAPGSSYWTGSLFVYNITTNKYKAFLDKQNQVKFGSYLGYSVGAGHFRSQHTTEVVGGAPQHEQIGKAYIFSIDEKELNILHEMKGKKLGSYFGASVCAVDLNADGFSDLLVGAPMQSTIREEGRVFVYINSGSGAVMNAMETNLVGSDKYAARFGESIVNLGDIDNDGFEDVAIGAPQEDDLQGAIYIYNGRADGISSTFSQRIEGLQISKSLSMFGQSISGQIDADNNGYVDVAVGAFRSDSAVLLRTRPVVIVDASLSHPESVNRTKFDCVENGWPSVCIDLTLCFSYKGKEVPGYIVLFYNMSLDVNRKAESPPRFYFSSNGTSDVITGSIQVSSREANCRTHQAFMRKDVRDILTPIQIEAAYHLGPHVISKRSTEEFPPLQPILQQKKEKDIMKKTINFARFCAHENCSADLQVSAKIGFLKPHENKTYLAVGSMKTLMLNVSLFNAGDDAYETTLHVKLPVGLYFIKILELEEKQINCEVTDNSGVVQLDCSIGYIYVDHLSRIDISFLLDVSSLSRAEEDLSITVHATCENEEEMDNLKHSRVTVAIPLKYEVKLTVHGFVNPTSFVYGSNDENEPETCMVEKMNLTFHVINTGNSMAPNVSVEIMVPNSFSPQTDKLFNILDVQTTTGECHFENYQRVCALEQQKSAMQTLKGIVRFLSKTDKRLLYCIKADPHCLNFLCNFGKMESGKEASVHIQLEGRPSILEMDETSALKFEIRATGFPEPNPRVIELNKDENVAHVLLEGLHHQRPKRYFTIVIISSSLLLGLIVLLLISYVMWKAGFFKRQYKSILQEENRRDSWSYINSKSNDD
Sequence of ATP-binding cassette sub-family B member 6 (Homo sapiens) (Q9NP58 whole entry, looked up): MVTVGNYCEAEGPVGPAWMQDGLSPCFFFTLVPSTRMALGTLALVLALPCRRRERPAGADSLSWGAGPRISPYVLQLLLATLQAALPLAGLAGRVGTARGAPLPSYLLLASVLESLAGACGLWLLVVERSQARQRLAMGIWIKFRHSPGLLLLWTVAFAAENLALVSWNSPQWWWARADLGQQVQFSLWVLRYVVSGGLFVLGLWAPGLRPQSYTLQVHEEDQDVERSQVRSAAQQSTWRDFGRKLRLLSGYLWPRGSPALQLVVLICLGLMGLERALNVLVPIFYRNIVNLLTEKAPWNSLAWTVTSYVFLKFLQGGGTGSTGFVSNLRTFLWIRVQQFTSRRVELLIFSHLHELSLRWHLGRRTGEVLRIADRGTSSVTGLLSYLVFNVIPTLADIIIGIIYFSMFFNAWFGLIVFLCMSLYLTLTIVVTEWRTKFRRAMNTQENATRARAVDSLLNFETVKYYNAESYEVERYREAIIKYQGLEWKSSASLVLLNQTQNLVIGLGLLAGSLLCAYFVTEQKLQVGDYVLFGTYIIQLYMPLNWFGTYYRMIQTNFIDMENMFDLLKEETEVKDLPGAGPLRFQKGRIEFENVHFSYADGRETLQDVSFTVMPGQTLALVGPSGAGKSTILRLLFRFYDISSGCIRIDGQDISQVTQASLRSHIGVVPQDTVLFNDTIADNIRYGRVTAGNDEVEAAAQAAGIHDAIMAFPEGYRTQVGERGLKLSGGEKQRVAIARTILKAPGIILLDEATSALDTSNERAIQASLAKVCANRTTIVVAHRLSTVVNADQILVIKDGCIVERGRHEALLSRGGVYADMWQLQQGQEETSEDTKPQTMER
Sequence of AP-2 complex subunit beta (Homo sapiens) (P63010 whole entry, looked up, the tested form may be a part, one chain of several): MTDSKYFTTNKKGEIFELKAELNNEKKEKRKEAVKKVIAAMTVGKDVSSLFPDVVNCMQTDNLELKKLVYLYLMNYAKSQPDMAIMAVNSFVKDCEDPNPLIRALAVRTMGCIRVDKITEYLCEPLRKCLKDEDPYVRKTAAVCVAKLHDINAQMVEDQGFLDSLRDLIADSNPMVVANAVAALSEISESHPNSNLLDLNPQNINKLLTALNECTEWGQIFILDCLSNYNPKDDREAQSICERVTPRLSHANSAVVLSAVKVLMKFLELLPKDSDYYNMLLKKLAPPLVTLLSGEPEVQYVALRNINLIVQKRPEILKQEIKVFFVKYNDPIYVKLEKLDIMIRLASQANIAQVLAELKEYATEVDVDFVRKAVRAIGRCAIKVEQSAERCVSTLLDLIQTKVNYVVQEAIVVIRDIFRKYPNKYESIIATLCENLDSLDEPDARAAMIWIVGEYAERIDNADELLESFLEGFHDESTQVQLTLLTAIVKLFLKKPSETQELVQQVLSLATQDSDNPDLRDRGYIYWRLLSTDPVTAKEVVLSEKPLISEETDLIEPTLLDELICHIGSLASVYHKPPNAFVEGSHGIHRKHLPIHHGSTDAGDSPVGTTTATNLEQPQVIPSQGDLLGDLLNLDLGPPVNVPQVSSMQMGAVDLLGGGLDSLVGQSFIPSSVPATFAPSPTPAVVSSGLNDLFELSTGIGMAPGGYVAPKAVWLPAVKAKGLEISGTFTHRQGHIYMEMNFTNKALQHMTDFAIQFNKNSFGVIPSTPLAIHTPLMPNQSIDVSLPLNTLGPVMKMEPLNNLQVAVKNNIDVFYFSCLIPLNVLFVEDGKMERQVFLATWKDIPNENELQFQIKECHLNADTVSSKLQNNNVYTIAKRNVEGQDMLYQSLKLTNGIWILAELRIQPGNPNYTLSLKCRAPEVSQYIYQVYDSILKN

By inhibition is commonly meant the relative decrease from the control value, in per cent. In the case of `Fc1ccccc1CNCCC(Cc1ccccc1)c1ccc2c(c1)OCO2` (stereo not given), in experiment [1], the percent of DMSO control GFP was 98.8% (inactive). Moreover, the GFP response vs DMSO in experiment [2] is 107% (inactive); in experiment [4] it was 90.2% (inactive). Further, the percent response of DMSO control in experiment [3] is 96% (inactive). Moreover, in experiment [5], the GFP response, % of DMSO is 94.9% (inactive). The molecule also came in with a double positive events in [6] of 63.8%. Further, in experiment [6], the vesicle binding response is 99.6% (inactive). Moreover, the inhibition in experiment [7] was 8.28% (inactive); in [11], 11.7% (inactive); in experiment [15], 4% (inactive). For the same molecule, in experiment [8], the superoxide response (% of plate) was 104% (inactive). Besides, in experiment [9], the aptamer binding inhibition is -1% (inactive). Moreover, the response was 14% (inactive) in experiment [10] and 1.06% (inactive) in [12]. In addition, the binding (% of control) in experiment [13] is 105% (inactive). The efflux inhibition (fraction of control) in experiment [14] is -0.22 (inactive). The differentiation response in experiment [16] is -5.68% (inactive).

`COc1cc(CNCc2ccc(OC)c(OC)c2OC)cc(OC)c1`: in experiment [1], the percent of DMSO control GFP was 105% (inactive). The figures for the GFP response vs DMSO in experiment [2] and in experiment [4] were 110% (inactive) and 104% (inactive), respectively. Also, in experiment [3], the percent response of DMSO control is 105% (inactive). In experiment [5], the GFP response, % of DMSO was 112% (inactive). Moreover, in [6], the double positive events came to 60.7%. The vesicle binding response in experiment [6] is 178% (inactive). In addition, the inhibition in [7] was 33.8% (inactive); in [11] it was 64.9% (active); in [15], 1% (inactive). In experiment [8], the superoxide response (% of plate) was 106% (inactive). Besides, the aptamer binding inhibition in experiment [9] is 2% (inactive). Further, the response in [10] is -16% (inactive); in [12], 22.7% (active). The binding (% of control) in experiment [13] is 102% (inactive). The efflux inhibition (fraction of control) in experiment [14] is 0 (inactive). Besides, the differentiation response in [16] is -11.9% (inactive).

As for `CC(=O)C1=C(Nc2ccc(C)cc2)CC(C)(O)C(C(C)=O)C1c1ccco1` (stereo not given), the percent of DMSO control GFP in experiment [1] is 105% (inactive). Moreover, the values for the GFP response vs DMSO in [2] and in experiment [4] were 104% (inactive) and 96.6% (inactive), respectively. Moreover, in experiment [3], the percent response of DMSO control is 93.1% (inactive). For the same molecule, the GFP response, % of DMSO in experiment [5] is 97.2% (inactive). Moreover, the double positive events in [6] was 66.9%. Moreover, the vesicle binding response in experiment [6] is 223% (inactive). Further, the inhibition in experiment [7] was -9.79% (inactive); in [11] it was 36.9% (inactive); in experiment [15], -19% (inactive). Further, the superoxide response (% of plate) in experiment [8] was 103% (inactive). The aptamer binding inhibition in experiment [9] is 5% (inactive). The response in experiment [10] is 0.66% (inactive); in experiment [12] it was -0.29% (inactive). For the same molecule, in experiment [13], the binding (% of control) was 105% (inactive). The efflux inhibition (fraction of control) in experiment [14] is 0.3 (inactive). In addition, the differentiation response in experiment [16] was 14.9% (inactive).

As to `CC(C)CC1c2[nH]c3ccccc3c2CCN1C(=O)CCC(=O)N(C)C` (stereo not given), the percent of DMSO control GFP in experiment [1] is 90.9% (inactive). Moreover, the GFP response vs DMSO in experiment [2] is 117% (inactive); in experiment [4], 79.2% (inactive). In addition, in experiment [3], the percent response of DMSO control was 107% (inactive). Further, the GFP response, % of DMSO in experiment [5] was 93.1% (inactive). The molecule further had a double positive events in experiment [6] of 80.7%. Also, in [6], the vesicle binding response is 264% (inactive). In addition, the inhibition in experiment [7] was 3.55% (inactive); in experiment [11] it was -2.59% (inactive); in experiment [15], 12% (inactive). The superoxide response (% of plate) in experiment [8] was 104% (inactive). In addition, in [9], the aptamer binding inhibition was 4% (inactive). The response in experiment [10] is 6.34% (inactive); in experiment [12], -2.43% (inactive). Besides, in [13], the binding (% of control) is 104% (inactive). Also, in experiment [14], the efflux inhibition (fraction of control) was -0.31 (inactive). The differentiation response in experiment [16] was -6.55% (inactive).

Regarding `CC1=C(/C=C/C(C)=C/C=C/C(C)=C/C(=O)O)C(C)(C)CCC1`, the percent of DMSO control GFP in [1] is 106% (inactive). Also, the GFP response vs DMSO in experiment [2] is 106% (inactive); in experiment [4], 125% (inactive). Further, the percent response of DMSO control in experiment [3] was 103% (inactive). In addition, the GFP response, % of DMSO in experiment [5] was 121% (inactive). This molecule also returned a double positive events in experiment [6] of 62.6%. Further, the vesicle binding response in experiment [6] is 194% (inactive). The figures for the inhibition in experiment [7], in experiment [11] and in experiment [15] were -2.82% (inactive), -5.9% (inactive) and -2% (inactive), respectively. In experiment [8], the superoxide response (% of plate) was 93.6% (inactive). In experiment [9], the aptamer binding inhibition is 1% (inactive). Besides, the results for the response in experiment [10] and in [12] were -11.2% (inactive) and -0.05% (inactive), respectively. In addition, in experiment [13], the binding (% of control) is 101% (inactive). Further, in experiment [14], the efflux inhibition (fraction of control) is 0.04 (inactive). In experiment [16], the differentiation response is -6.96% (inactive).
